Assay [1] is described as follows: qHTS assay to identify aromatase inhibitors - cell viability counter screen (AID 743084).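 Further: cells stimulated with testosterone during compound exposure; nearly all actives have a fitted effect of over 55% in size.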
Assay [2] is described as follows: qHTS assay to identify small molecule that activate the aryl hydrocarbon receptor (AhR) signaling pathway - cell viability counter screen (AID 743086).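 Further: HepG2 liver cells carrying the AhR DRE luciferase reporter; series mostly up to about 70 µM; nearly all actives have a fitted effect of over 45% in size.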 In a few lines:
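HepG2-AhR-luc (HG2L7.5c1) cells, 4000/well, were preincubated 5 h at 37C, exposed to compound in qHTS format for 24 hr at 37C, then given CellTiter-Fluor for 30 min; viability was read as fluorescence in the reporter wells.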

In assay [3] the target is Peroxisome proliferator-activated receptor gamma (Homo sapiens) (UniProt P37231). In words: qHTS assay to identify small molecule agonists of the peroxisome proliferator-activated receptor gamma (PPARg) signaling pathway (AID 743094; active means well fitted activation curve with a large enough effect in the signal ratio in the repeat runs, not every such curve was filed as active; the % refers to the signal ratio; further: potency means the concentration at half of the fitted maximal effect). In a few lines: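 Reporter activation was scored by fluorescence of cleaved LiveBLAzer B/G substrate (1 h, room temperature) in PPARg-bla HEK293H cells previously treated 17 h at 37C with DMSO-dissolved compounds.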
Peroxisome proliferator-activated receptor gamma (Homo sapiens), sequence (P37231 whole entry, looked up): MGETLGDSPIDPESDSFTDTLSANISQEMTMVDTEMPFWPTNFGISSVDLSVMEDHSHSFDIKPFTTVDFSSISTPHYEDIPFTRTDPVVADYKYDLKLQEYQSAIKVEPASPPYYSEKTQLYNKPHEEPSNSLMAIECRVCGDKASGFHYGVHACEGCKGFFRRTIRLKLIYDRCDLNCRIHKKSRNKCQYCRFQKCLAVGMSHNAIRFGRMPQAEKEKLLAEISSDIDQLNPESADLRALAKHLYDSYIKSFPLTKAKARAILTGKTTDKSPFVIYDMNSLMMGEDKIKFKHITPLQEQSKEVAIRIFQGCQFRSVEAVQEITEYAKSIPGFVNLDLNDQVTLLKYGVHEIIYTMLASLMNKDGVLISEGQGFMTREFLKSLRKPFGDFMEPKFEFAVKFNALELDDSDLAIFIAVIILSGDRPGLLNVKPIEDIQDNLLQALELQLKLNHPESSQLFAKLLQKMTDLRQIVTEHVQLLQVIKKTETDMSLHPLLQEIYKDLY

Assay [4] in a line: qHTS assay to identify small molecule antagonists of the peroxisome proliferator-activated receptor gamma (PPARg) signaling pathway - cell viability counter screen (AID 743194). Further: nearly all actives have a fitted effect of over 55% in size. In a few lines:
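PPARg-UAS-bla HEK293H cells were plated, rested 5 h at 37 C, then treated with compounds plus rosiglitazone (50 nM final) for 17 h at 37 C; viability was then read by CellTiter-Glo luminescence after 30 min at room temperature.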

Assay [5] is described as follows: qHTS assay for small molecule agonists of the antioxidant response element (ARE) signaling pathway - cell viability counter screen (AID 743203; calls by dose curve; further: nearly all actives have a fitted effect of over 55% in size). In a few lines:
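Viability counter screen: stably transfected ARE-bla HepG2 line, 16 hrs compound exposure at 37C/5% CO2, ATP-based CellTiter-Glo luminescence measured in the reporter wells.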

Assay [6] is described as follows: qHTS assay for small molecule activators of the heat shock response signaling pathway (AID 743210; active means well fitted activation curve with a large enough effect in the signal ratio in the repeat runs, with a control signal flat, not every such curve was filed as active; the % refers to the signal ratio;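 further: HeLa cells with beta-lactamase reporter driven by heat shock elements; series mostly up to about 63 µM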). In a few lines:
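Activation of heat shock element-controlled beta-lactamase expression is measured in HeLa cells by LiveBLAzer FRET fluorescence, with compound exposure lasting 5 h at 37 C and substrate loading 2.5 h at room temperature.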

The nature of assay [7]: qHTS assay to identify small molecule agonists of the peroxisome proliferator-activated receptor delta (PPARd) signaling pathway - cell viability counter screen (AID 743211). Further: nearly all actives have a fitted effect of over 55% in size. The method in brief: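 qHTS cell viability: PPARd-bla HEK293H; 17 h cpd, 37C; CellTiter-Glo, luminescence at 30 min RT.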
The nature of assay [8]: qHTS assay to identify small molecule antagonists of the peroxisome proliferator-activated receptor delta (PPARd) signaling pathway - cell viability counter screen (AID 743213). Further: nearly all actives have a fitted effect of over 50% in size. The method in brief: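 HEK293H cells with the PPARd UAS-bla reporter, co-treated 17 h at 37 C with compounds and L165041 (300 nM final), were lysed with CellTiter-Glo. Luminescence indicated viable cell content.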

A short description of assay [9]: qHTS assay to identify small molecule agonists of the farnesoid-X-receptor (FXR) signaling pathway - cell viability counter screen (AID 743218). Further: nearly all actives have a fitted effect of over 45% in size. Further: potency means the concentration at half of the fitted maximal effect. The method in brief: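 Viability of FXR-bla HEK 293T cells is measured by ATP-based CellTiter-Glo luminescence following 16 h compound treatment at 37 C and a prior 2 h room-temperature beta-lactamase substrate step.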
A short description of assay [10]: qHTS assay to identify small molecule antagonists of the farnesoid-X-receptor (FXR) signaling pathway - cell viability counter screen (AID 743221; active means well fitted cell-killing curve with a large enough effect in the repeat runs, not every such curve was filed as active; further: nearly all actives have a fitted effect of over 50% in size). In a few lines: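 After a 5 h settling period, FXR-bla HEK 293T cells receive compound and chenodeoxycholic acid (50 uM final) and incubate 16 h at 37 C; CellTiter-Glo luminescence, read after 30 min at room temperature, reports cell viability.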

Assay [11] addresses Vitamin D3 receptor (Homo sapiens) (UniProt P11473). The assay can be described thus: qHTS assay to identify small molecule agonists of the vitamin D receptor (VDR) signaling pathway (AID 743222; calls by dose curve). The method in brief:
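Fluorescence from cleaved LiveBLAzer B/G FRET substrate served as readout. VDR-bla cells had been treated 16 h at 37C with test compounds in DMSO, following a 4 h settling period, and substrate was loaded for 2 h at RT.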

Assay [12] shares this target. The assay can be described thus: qHTS assay to identify small molecule antagonists of the vitamin D receptor (VDR) signaling pathway (AID 743223; active means well fitted inhibition curve with a large enough effect in the signal ratio in the repeat runs, not every such curve was filed as active; the % refers to the signal ratio). The method in brief: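 Reporter line VDR-bla; stimulus 1alpha,25-(OH)2 vitamin D3, 3 nM final; compound co-addition, 16 h 37C/5% CO2; LiveBLAzer B/G substrate 2 h RT; fluorescence intensity.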
The target of assay [13] is Peroxisome proliferator-activated receptor gamma (Homo sapiens) (UniProt P37231). The assay can be described thus: qHTS assay to identify small molecule antagonists of the peroxisome proliferator-activated receptor gamma (PPARg) signaling pathway (AID 743191; calls by dose curve; further: series mostly up to about 63 µM; nearly all actives have a fitted effect of over 30% in size). In a few lines:
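GeneBLAzer PPARg UAS-bla HEK293H cells carrying a UAS-driven beta-lactamase reporter were plated at 3000 cells/well, preincubated 5 h at 37C, then given compound for 17 h at 37C; LiveBLAzer B/G FRET substrate was read after 1 h at room temperature.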

Assay [14] is described as follows: qHTS assay for small molecule agonists of the antioxidant response element (ARE) signaling pathway (AID 743202; active means well fitted activation curve with a large enough effect in the signal ratio in the repeat runs, not every such curve was filed as active; the % refers to the signal ratio). In a few lines:
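Steps: seed ARE-bla HepG2 cells (2,000/well); incubate 5 h at 37 C; add compounds by pin tool; incubate 16 h at 37 C; add FRET substrate; read fluorescence after 2 h at RT.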

Assay [15] concerns the target Peroxisome proliferator-activated receptor delta (Homo sapiens) (UniProt Q03181). The assay can be described thus: qHTS assay to identify small molecule agonists of the peroxisome proliferator-activated receptor delta (PPARd) signaling pathway (AID 743212; calls by dose curve; further: potency means the concentration at half of the fitted maximal effect). In a few lines: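 Cells expressing a UAS-driven beta-lactamase reporter (PPARd-bla HEK293H) were given test compounds after a 5 h settle and kept at 37 C. Reporter activity was then measured as FRET fluorescence using LiveBLAzer B/G substrate.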

The target of assay [16] is Bile acid receptor (Homo sapiens) (UniProt Q96RI1). In words: qHTS assay to identify small molecule antagonists of the farnesoid-X-receptor (FXR) signaling pathway (AID 743217; active means well fitted inhibition curve with a large enough effect in the signal ratio in the repeat runs, not every such curve was filed as active; the % refers to the signal ratio). The method in brief: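 Screen of the Tox21 10K library in quantitative HTS format using FXR-UAS-bla HEK 293T reporter cells. Agonist chenodeoxycholic acid, 50 uM final, added with compounds; 16 h incubation at 37 °C; beta-lactamase FRET fluorescence measured.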
Bile acid receptor (Homo sapiens), sequence (Q96RI1 whole entry, looked up): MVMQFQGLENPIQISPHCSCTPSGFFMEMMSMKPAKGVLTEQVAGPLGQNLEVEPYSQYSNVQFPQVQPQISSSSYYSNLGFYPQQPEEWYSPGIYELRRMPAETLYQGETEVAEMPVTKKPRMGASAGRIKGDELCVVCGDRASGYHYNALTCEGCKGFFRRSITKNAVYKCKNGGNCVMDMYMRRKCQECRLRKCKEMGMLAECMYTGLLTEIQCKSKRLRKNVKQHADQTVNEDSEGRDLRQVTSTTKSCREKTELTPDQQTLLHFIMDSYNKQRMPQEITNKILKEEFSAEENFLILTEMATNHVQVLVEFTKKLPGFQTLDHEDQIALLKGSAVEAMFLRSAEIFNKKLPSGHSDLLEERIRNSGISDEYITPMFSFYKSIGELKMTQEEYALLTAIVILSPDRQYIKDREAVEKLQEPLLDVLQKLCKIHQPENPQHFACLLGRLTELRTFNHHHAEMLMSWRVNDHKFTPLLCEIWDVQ

Assay [17] has the same target. The assay can be described thus: qHTS assay to identify small molecule agonists of the farnesoid-X-receptor (FXR) signaling pathway (AID 743220; active means well fitted activation curve with a large enough effect in the signal ratio in the repeat runs, not every such curve was filed as active; the % refers to the signal ratio). The method in brief:
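FXR-UAS-bla HEK 293T cells carrying a UAS-driven beta-lactamase reporter were plated for 5 h at 37C/5% CO2, then exposed to DMSO-dissolved Tox21 10K compounds for 16 h at 37C. A LiveBLAzer B/G FRET substrate was loaded for 2 h at room temperature before fluorescence reading.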

Assay [18] can be described thus: qHTS assay for small molecule activators of the heat shock response signaling pathway - cell viability counter screen (AID 743209). Further: nearly all actives have a fitted effect of over 50% in size. In a few lines: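 Viability of HSE-bla HeLa cells is measured with CellTiter-Glo in the wells already used for the reporter read. Compound exposure lasts 5 h at 37 C, and luminescence is read after 30 min at room temperature.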
The target of assay [19] is Peroxisome proliferator-activated receptor delta (Homo sapiens) (UniProt Q03181). In words: qHTS assay to identify small molecule antagonists of the peroxisome proliferator-activated receptor delta (PPARd) signaling pathway (AID 743215; active means well fitted inhibition curve with a large enough effect in the signal ratio in the repeat runs, not every such curve was filed as active; the % refers to the signal ratio;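 further: cells stimulated with agonist L165041 at 300 nM final during compound exposure; series mostly up to about 62 µM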). In a few lines:
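Plated HEK293H PPARd-bla cells rested 5 h at 37 C and 5% CO2. Compound, then agonist L165041 at 300 nM final, was added; 17 h at 37 C followed. Substrate loading, 2 h room temperature, fluorescence measured.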

Results filed as inconclusive are left out. A number with no mark means an inactive call. Active and inactive are the calls of the source. Unless noted, the call rests on the fitted dose curve; in most records, active means well fitted curve in the direction sought with a large enough effect in the repeat runs; inconclusive means weak or mixed curves; inactive means no such curve, though single readings can be large; an effect the other way counts as inactive or inconclusive.

Results on nine molecules are retold here after PubChem BioAssay (Tox21).
On the % scale 0 is the no-effect control and ±100 the full control effect.

Peroxisome proliferator-activated receptor delta (Homo sapiens), sequence (Q03181 whole entry, looked up): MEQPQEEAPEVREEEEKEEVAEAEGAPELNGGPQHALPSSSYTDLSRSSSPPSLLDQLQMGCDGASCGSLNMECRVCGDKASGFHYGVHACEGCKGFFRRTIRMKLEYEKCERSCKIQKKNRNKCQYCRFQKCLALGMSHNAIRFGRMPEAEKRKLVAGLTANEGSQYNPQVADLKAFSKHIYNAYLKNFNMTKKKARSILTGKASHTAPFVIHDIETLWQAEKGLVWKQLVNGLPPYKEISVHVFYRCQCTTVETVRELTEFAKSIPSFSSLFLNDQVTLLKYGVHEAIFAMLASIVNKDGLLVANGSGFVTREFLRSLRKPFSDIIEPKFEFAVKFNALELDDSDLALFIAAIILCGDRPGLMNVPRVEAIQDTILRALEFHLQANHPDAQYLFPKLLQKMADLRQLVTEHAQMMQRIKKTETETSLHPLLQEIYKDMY
Vitamin D3 receptor (Homo sapiens), sequence (P11473 whole entry, looked up): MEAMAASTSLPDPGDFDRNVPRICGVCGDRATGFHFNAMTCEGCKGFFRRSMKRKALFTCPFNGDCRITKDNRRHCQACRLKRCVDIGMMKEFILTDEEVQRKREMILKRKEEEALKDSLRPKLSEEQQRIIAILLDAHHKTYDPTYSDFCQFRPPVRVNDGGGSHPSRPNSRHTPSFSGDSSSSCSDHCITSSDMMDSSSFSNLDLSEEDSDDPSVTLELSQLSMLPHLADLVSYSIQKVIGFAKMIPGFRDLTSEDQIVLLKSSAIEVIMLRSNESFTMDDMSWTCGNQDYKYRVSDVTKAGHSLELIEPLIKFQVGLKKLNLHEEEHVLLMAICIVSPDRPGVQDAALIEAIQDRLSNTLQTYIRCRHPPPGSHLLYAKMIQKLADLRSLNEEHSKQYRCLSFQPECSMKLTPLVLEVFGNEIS

For `C[C@@H]1C[C@H]2O[C@@]3(O[C@@H]2C(C)(C)O)[C@H](O)[C@@]2(C)[C@@H]4CC[C@H]5C(C)(C)[C@@H](O[C@@H]6OC[C@@H](O)[C@H](O)[C@H]6O)CC[C@@]56C[C@@]46CC[C@]2(C)[C@@H]13`, the Potency entry in assay [1], in [2], in assay [3], in assay [4], in assay [5] and in assay [6] was “inactive” in each case. For the same molecule, the Potency result in assay [7], in assay [8], in [9], in [10] and in [11] was “inactive” throughout. Besides, the result in assay [12] was inactive.
Regarding `CC1(c2ccccc2)OC(C(=O)O)=CC1=O` (stereo unspecified), the Potency result in [1], in assay [2], in [3], in assay [13], in assay [4] and in assay [14] was “inactive” in each case. Besides, the Potency entry in assay [5], in [7], in assay [15], in assay [8], in assay [16] and in assay [17] was “inactive” each time. In assay [11], the Potency result is “inactive”.
Consider `NCc1ccccc1Sc1ccccc1CO`, for which the Potency result in assay [1], in assay [2], in assay [3], in assay [4], in assay [5] and in assay [18] was “inactive” in each case. Besides, the Potency entry in [6], in [7], in assay [8], in assay [9], in [10] and in assay [11] was “inactive” throughout. In addition, in assay [12], the molecule was classed as inactive.
Consider `C#C[C@]1(O)CC[C@H]2[C@@H]3CCc4cc(OC5CCCC5)ccc4[C@H]3CC[C@@]21C`, for which the Potency result in [1], in assay [2], in [3], in [4], in assay [18] and in [6] was “inactive” in each case. In assay [11], the Potency result was “inactive”. Further, the Potency in assay [9] is 26.6 µM (active). Moreover, the result in assay [12] was inactive.
Consider `O=C(O)c1ccccc1Cl`, for which the Potency entry in assay [1], in assay [2], in [3], in assay [14], in [5] and in [6] was “inactive” each time. Besides, the Potency result in [7], in [15], in assay [8], in assay [19], in assay [16] and in [17] was “inactive” in each case. The Potency result in [10] and in assay [11] was “inactive” each time. The molecule was classed as inactive in assay [12].
On to `Brc1c2ccccc2c(Br)c2ccccc12`, for which the activity change, negative = cytotoxicity is 12.2% [at 8.47 µM] in [1]; 7.41% [at 5.95 µM] in [4]; 2.9% [at 5.95 µM] in assay [18]; 11.2% [at 5.95 µM] in assay [7]; -3.74% [at 5.95 µM] in assay [10]. For the same molecule, the viability change, negative = cytotoxic in assay [2] is -2.96% [at 8.47 µM]; in [5], 3.8% [at 8.36 µM]; in assay [8], -15% [at 6.26 µM]. Further, the Potency in assay [3] and in [15] was 1.98 µM (active) throughout. Besides, the ratio activity, negative = inhibition in assay [19] is -10.9% [at 6.26 µM]. The activity change, negative = inhibition in assay [16] is 14.8% [at 5.95 µM].
In the case of `Brc1c2ccccc2cc2ccccc12`, the Potency entry in assay [1], in assay [2], in assay [4], in [18], in assay [7] and in [8] was “inactive” each time. The Potency result in [9] and in assay [10] was “inactive” each time. In addition, the Potency in [3] was 49.5 µM (active). In addition, the molecule was classed as inactive in assay [12].
`CCC(CC)Nc1ccc(C)c(C)c1`: the Potency entry in assay [1], in assay [2], in assay [3], in assay [13], in assay [14] and in assay [5] was “inactive” throughout. Besides, the Potency entry in assay [18], in [7], in assay [8] and in assay [10] was “inactive” in each case.
As to `N=c1ccn2c(n1)O[C@H]1[C@H](O)[C@@H](CO)O[C@H]12`, the Potency entry in [1], in assay [2], in assay [3], in assay [5], in [18] and in assay [6] was “inactive” each time. Besides, the Potency result in [7], in assay [8], in assay [9], in [10] and in assay [11] was “inactive” throughout. Besides, the call in assay [12] was inactive.
